Compounds with a hit are over-represented: about 2.4% of the library has one in this group of screens.
WRN helicase inh = inhibitors of human WRN helicase; Q14191; WRN helicase unwinding, fluorescent forked duplex, kinetic; Potency, µM (series often up to 114 µM), for the others: at the highest dose activity change, negative = inhibition, hits mostly inhibitors; actives 0.46% (n = 360,000); further: on the % scale 0 is the no-effect control and ±100 the full control effect; nearly all actives have a fitted effect of over 55% in size
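WRN at 20 nM final was preincubated with compound for 15 min at room temperature; reaction started with 100 nM forked duplex oligonucleotide carrying fluorophore and quencher plus 2 mM ATP (final). Unwinding followed kinetically by red fluorescence (ex 525/em 598 nm).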
Pol iota inh = inhibitors of human DNA polymerase iota. actives 1% (n = 390,000). Q9UNA4. Potency, µM (doses to about 115 µM), inactives show at the top dose activity, negative = inhibition, actives largely listed as inhibitors. Pol iota fluorescent replication assay, 10 min
Target sequence (Q9UNA4 whole entry, looked up): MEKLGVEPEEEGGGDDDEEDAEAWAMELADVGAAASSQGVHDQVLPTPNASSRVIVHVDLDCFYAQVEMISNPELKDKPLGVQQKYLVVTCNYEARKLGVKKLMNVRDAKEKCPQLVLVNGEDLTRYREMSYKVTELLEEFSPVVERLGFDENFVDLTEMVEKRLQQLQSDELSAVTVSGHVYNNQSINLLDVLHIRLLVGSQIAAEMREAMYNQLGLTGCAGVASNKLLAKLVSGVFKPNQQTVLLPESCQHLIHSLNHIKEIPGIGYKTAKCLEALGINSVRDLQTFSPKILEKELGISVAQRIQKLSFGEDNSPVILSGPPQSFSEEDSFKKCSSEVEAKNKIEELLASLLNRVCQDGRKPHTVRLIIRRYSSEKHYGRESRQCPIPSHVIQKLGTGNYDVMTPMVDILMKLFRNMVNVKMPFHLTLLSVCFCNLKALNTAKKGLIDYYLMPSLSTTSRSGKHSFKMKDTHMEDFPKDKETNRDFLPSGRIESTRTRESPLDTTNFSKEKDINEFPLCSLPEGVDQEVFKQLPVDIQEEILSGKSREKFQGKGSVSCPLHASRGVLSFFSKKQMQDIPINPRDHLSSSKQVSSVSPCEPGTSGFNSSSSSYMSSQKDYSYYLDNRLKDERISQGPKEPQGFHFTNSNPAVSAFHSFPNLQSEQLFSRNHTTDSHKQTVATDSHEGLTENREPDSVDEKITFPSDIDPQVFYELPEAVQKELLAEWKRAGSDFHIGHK
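Pol iota at 10 nM preincubated 15 min with compounds at room temperature; reaction started with fluorescent substrate, 50 nM final. Fluorescence read kinetically at 0 and 10 min; buffer-only wells as negative control.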
POLB inh = inhibitors of human DNA polymerase beta; Potency, µM (doses to about 114 µM), inactives show top-dose activity change, negative = inhibition, hits mostly inhibitors; P06746; Pol beta primer extension/strand displacement, fluorescence kinetic; AID 485314; actives 1.3% (n = 340,000); further: on the % scale 0 is the no-effect control and ±100 the full control effect
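10 nM enzyme + cpd, 15 min RT; start with substrate 50 nM final; read 0 min and after 10 min RT. Corrected, normalized data; 4-parameter Hill curve fit.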
FEN1 inh = inhibitors of human flap endonuclease 1; P39748; Recombinant FEN1 flap cleavage, fluorescence, 15 min; Potency, µM (highest dose often 114 µM), for the others: at the highest dose activity change, negative = inhibition, actives largely listed as inhibitors; actives 0.35% (n = 390,000); AID 588795; further: on the % scale 0 is the no-effect control and ±100 the full control effect; nearly all actives have a fitted effect of over 65% in size
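In this screen, 50 nM flap DNA substrate was added to 10 nM FEN1 pretreated with compound for 15 min at room temperature; cleavage was followed with reads at 0 and 15 min, and Hill fitting gave concentration–response parameters.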
POLK inh = blocks human DNA polymerase kappa activity. Potency, µM (top dose mostly 107 µM), inactives show at the highest dose activity, negative = inhibition, usual class: inhibitors. Q9UBT6. actives 0.53% (n = 400,000). purified Pol kappa, fluorescent DNA synthesis assay, 10 min; further: on the % scale 0 is the no-effect control and ±100 the full control effect
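50 nM final substrate added after 15 min RT preincubation of 10 nM Pol kappa with compound; fluorescence read at 0 and 10 min.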
POLH inh = inhibitors of human DNA polymerase eta. Q9Y253. recombinant Pol eta, fluorescent DNA replication assay. Potency, µM (series often up to 114 µM), inactives show top-dose activity change, negative = inhibition, hits mostly inhibitors. actives 1.2% (n = 390,000). AID 588591; further: on the % scale 0 is the no-effect control and ±100 the full control effect
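Pol eta (10 nM) was preincubated with compounds for 15 min at room temperature, after which fluorescent replication substrate (50 nM final) was added to start the reaction. Fluorescence was read kinetically at 0 and 10 min.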
* hit, by the source's call; ? = inconclusive; . = not tested or not shown; [ ] = another dose, or the depositor's remark. The call rests on the fitted dose curve; in most records, active means well fitted curve in the direction sought with a large enough effect; inconclusive means small, poorly fitted or top-dose-only effect, or another doubt; inactive means no such curve, though single readings can be large; an effect the other way counts as inactive or inconclusive. Potency means the concentration at half of the fitted maximal effect.

SMILES | WRN helicase inh | Pol iota inh | POLB inh | FEN1 inh | POLK inh | POLH inh
Cc1cc(C(=O)OCC(=O)Nc2sc3c(c2C#N)CCC(C)C3)c2ccccc2n1 (configuration not stated) | -13%[57.1 µM] | 56µM* | 18µM* | -7% | ? | 79µM*
CCOc1cccc(CNc2ccc(O)cc2)c1OCc1ccccc1Cl | ? | 8.9µM* | -9% | ? | -24% | ?
CCOC(=O)c1c(NC(=O)C2CC(Cl)=CCC2C(=O)O)sc2c1CCCCC2 (configuration not stated) | -19% | -1% | 35µM* | -16% | -23% | -11%
O=C(CNC1=NCCS1)c1c[nH]c2ccccc12 | . | -19% | . | -10% | -9% | .
COc1ccc(Cl)c(Cn2cnc3c(cnn3C(C)(C)C)c2=O)c1F | . | 6% | . | 21% | 8% | .
CC1(C)CC(=O)C2=C(C1)N(c1ccc(F)cc1)C(N)=C(C#N)C2c1cccs1 (configuration not stated) | -22% | 9% | 18% | -18% | -20% | -9%
CCn1c(=O)c2cc(C(=O)NCCCN3CCN(c4ccc(F)cc4)CC3)sc2c2ccccc21 | . | 0% | 10% | 14% | -4% | -5%
COc1ccccc1-c1cc(C(=O)Nc2sc3c(c2C#N)CCC(C)C3)c2ccccc2n1 (configuration not stated) | 4% | 5% | -14% | -4% | -10% | -8%
CCOC(=O)/C=C1/SCC(=O)N1CC(=O)c1ccc[nH]1 | 1% | 22µM* | . | 12% | -29% | ?
CCCCn1c(NC(=O)c2ccccc2Cl)c(C#N)c2nc3ccccc3nc21 | -35% | 3.5µM* | 0% | ? | -10% | 20µM*
CCn1c(CC2C(=O)N(C)c3ccccc32)nc2ccccc2c1=O (configuration not stated) | . | 4% | 7% | -6% | 1% | .
COc1cc(C2C(=O)N(C3CCCCC3)CC(=O)N2Cc2ccc(C)cc2)ccc1OC(C)C (configuration not stated) | . | 15% | -1% | -10% | -5%[60.1 µM] | -22%
CN1/C(=C\C=N\O)C(C)(C)c2ccccc21 | -6% | 22% | 8% | 18% | 0% | 0%
COc1cc(C(=O)OCC(=O)NC2CCS(=O)(=O)C2)c([N+](=O)[O-])cc1OC (configuration not stated) | 1% | 124% | 22% | -1% | 2% | -3%
CC(C)OC(=O)C1Cc2ccccc2CN1S(=O)(=O)c1cccs1 (configuration not stated) | -2%[11.6 µM] | ? | 32µM* | 6% | -31% | ?
CN(C)c1ccc(/C=C2\CCc3cc(N)ccc32)cc1 | . | 7% | . | -21% | -9% | .
Cc1cccc(Cn2c(=O)n(Cc3ccccc3)c(=O)c3c2c2cc(C)ccc2n3C)c1 | . | 16% | 17% | -2% | -1% | -14%
O=C(O)CCc1ccc(-c2ccc(Br)cc2)n1CC(=O)O | -12%[57.1 µM] | ? | 35µM* | 0% | -23% | ?
CCCC(=O)N1CCN(c2nc3ccc(Br)cc3s2)CC1 | 3%[11.6 µM] | -10% | 0% | 25µM* | -12% | -22%
CC(=O)N[C@H]1CSSC[C@@H](C(=O)N2CCC[C@H]2C(=O)N2CCC[C@H]2C(=O)N[C@@H](CCCCN)C(=O)N[C@@H](CC(=O)O)C(N)=O)NC(=O)CNC(=O)[C@H](Cc2c[nH]c3ccccc23)NC(=O)[C@H](CCCNC(=N)N)NC(=O)[C@@H](Cc2ccc(Cl)c(Cl)c2)NC(=O)[C@H](Cc2cnc[nH]2)NC(=O)[C@H](CCC(=O)O)NC1=O | . | . | . | . | -5%[12 µM] | .
CCc1nn2c(=O)cc(COc3ccc(NC(=O)c4ccco4)cc3)nc2s1 | -11% | 71µM* | -21% | 15% | -22% | -10%
Cn1nnnc1SCCCNCc1ccccc1OCc1ccc(F)cc1 | . | 4% | 27% | -10% | -14% | -24%
CC(=O)NS(=O)(=O)c1ccc(NC(=O)c2cc3c(=O)n4ccccc4nc3s2)cc1 | -34% | 35µM* | 79µM* | -4% | ? | 40µM*
N=C1/C(=C\c2ccc(-c3cccc(Cl)c3)o2)C(=O)N=C2SC=C(c3ccccc3)N12 | ? | ? | 10µM* | -2% | ? | 79µM*
CC(C)(C)c1ccc(C(=O)N/C(=C\c2ccco2)C(=O)Nc2ccccc2C(=O)O)cc1 | -31% | ? | ? | 3% | ? | 35µM*
SMILES | WRN helicase inh | Pol iota inh | POLB inh | FEN1 inh | POLK inh | POLH inh
COCCN1Cc2cccc(C(=O)Nc3cc(C)cc(C)c3)c2C1=O | -13% | 35% | 0% | -4% | -13% | -20%
O=C1c2ccccc2C(=O)c2[nH]c(=O)[nH]c21 | -15%[11.6 µM] | 14µM* | 50µM* | ? | ? | 32µM*
Cc1ccc(S(=O)(=O)c2cc(Nc3ccccc3)ccc2O)cc1 | -15% | 50µM* | . | ? | 40µM* | -6%
Cc1ccc(NC(=O)Cn2c(=O)n(CCC(=O)N3CCc4ccccc4C3)c(=O)c3ccccc32)cc1 | . | -5% | 9% | -8% | 4% | -5%
CCOCCc1nnc(NC(=O)Cc2ccc(Br)cc2)s1 | -11% | -4% | 89µM* | 0% | -4% | -9%
CCOc1ccc(-n2c(=S)sc3c(=O)[nH]c(SCC(=O)NCc4ccco4)nc32)cc1 | -24% | ? | 35µM* | 9% | -32% | 56µM*
O=S(=O)(c1ccc(Cl)cc1)c1nnn2c1nc(NC1CCCCC1)c1sccc12 | . | 6% | 32µM* | ? | -19% | -29%
COC(=O)c1ccccc1Nc1ccccc1 | 3% | 2% | 11% | -13% | -5% | -14%
CCCn1c2ccccc2c2cnn(CC(=O)NCc3ccc(OC)cc3)c(=O)c21 | . | 10% | 0% | -5% | -19%[60.1 µM] | -17%
CCCc1cc(=O)[nH]c(-n2[nH]c3c(c2=O)CCCC3)n1 | ? | 16µM* | 12% | 3% | -17% | -14%
O=C(O)c1ccc(N2C(=O)CCCC2=O)cc1 | 0% | -5% | 1% | 20% | 4% | -5%
COc1ccc2c(C)c(CCC(=O)NCc3ccccc3Cl)c(=O)oc2c1C | . | 18% | 33% | -2% | 3% | -2%
COC(=O)C1=C[C@@H](C(=O)OC)C2C3=C(C(=O)[C@]2(C)NC(=O)c2ccccc2)[C@H](C)n2c(=O)n(-c4ccccc4)c(=O)n2[C@@H]3C1 (some centres not stated) | . | -19% | . | 3% | -11% | .
CC1=NN(c2ccc(S(=O)(=O)O)cc2Cl)C(=O)C1 | -14% | ? | -3% | 9% | -14% | ?
Cc1ccc(CSCC(Nc2ccc(C(=O)O)cc2[N+](=O)[O-])C(=O)O)cc1 (configuration not stated) | -5% | 1% | 27% | -1% | -4%[60.1 µM] | -3%
CC[C@]12c3[nH]c4ccccc4c3CCN1C(=O)C(CC(=O)NCCCn1ccnc1)C[C@@H]2C(=O)N1CCN(C(=O)C2CC2)CC1 (some centres not stated) | -1% | -7% | . | 12% | -12% | -10%
O=C(Nc1ccc(NC(=S)NC(=O)c2cccs2)cc1)c1ccco1 | ? | 35µM* | ? | ? | ? | 79µM*
CCN1/C(=C/C=C/c2oc3ccc4ccccc4c3[n+]2CC)Oc2ccc3ccccc3c21 | ? | 79µM* | 6.3µM* | ? | 45µM* | 32µM*
CCS(=O)(=O)c1nn2c(N)c(/C=C3/C=CC(=O)C(OC)=C3)c(=O)nc2s1 | -25% | -9% | 6% | 1% | -26% | ?

Screens from PubChem BioAssay.
